Test results reported in PubChem BioAssay.
Activity calls are given as the source filed them. Unless noted, how the calls were made is not given here.

What was measured:
[1] = resazurin metabolic signal in HepG2 cells – cell-based, resazurin fluorescence, 24 h, PK04 Diversity Set, profiling panel (AID 1172); conditions: HepG2 viability, higher = more signal; further: test concentration not given here
[2] = budding yeast growth changes without added modifier – OD600, strain BY4716, 24 h, basal condition, primary screen (AID 1173); conditions: S. cerevisiae BY4716 growth, OD600, 24 h; higher = more signal, called active from +8 up or from −8 down
[3] = viability profiling in MM1S myeloma cells – cell-based, resazurin fluorescence, basal, 24 h, PK04 Diversity Set, profiling panel (AID 1174); conditions: higher = more signal, called active from +8 up or from −8 down;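 further: MM1S multiple myeloma cell line; test concentration not given here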
[4] = biological target: Dihydroorotate dehydrogenase (quinone), mitochondrial (Plasmodium falciparum (isolate 3D7)) (UniProt Q08210); assay: inhibition of P. falciparum DHODH – biochemical, C-terminal His tag, absorbance 600 nm, primary screen (AID 1175); conditions: PfDHODH enzyme, DCIP absorbance 600 nm; higher = more signal, called active from +8 up or from −8 down;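 further: recombinant parasite enzyme with a five histidine tag at its C terminus; test concentration not given here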
[5] = inhibition of PAO1 biofilm formation – strain PAO1, LB-PBS medium, absorbance 600 nm, primary screen (AID 1176); further: test concentration not given here; conditions: P. aeruginosa PAO1 growth/biofilm, A600, 12 h; higher = more signal
[6] = growth modulation of vineyard yeast isolate – strain RM11-1a, OD600, basal, 24 h, primary screen (AID 1177);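 further: cultures grown under basal conditions with no added stressor; test concentration not given here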; conditions: S. cerevisiae RM11-1a growth, OD600, 24 h; higher = more signal, called active from +8 up or from −8 down
[7] = growth of efflux-deficient E. coli DRC39 – strain DRC39, OD650, 24 h, E. coli filamentation inducers, primary screen (AID 1178);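 further: growth measured as culture turbidity by optical density at 650 nm; test concentration not given here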; conditions: E. coli DRC39 acrAB, higher = more signal, called active from +8 up or from −8 down
[8] = growth of efflux-deficient E. coli DRC39 – strain DRC39, OD650, 48 h, E. coli filamentation inducers, primary screen (AID 1179);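 further: screen aims at cell division blockers that make cells filament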; conditions: E. coli DRC39 delta-acrAB growth, higher = more signal, called active from +8 up or from −8 down
[9] = viability profiling in RPMI8226 myeloma cells – cell-based, resazurin fluorescence, basal, 24 h, PK04 Diversity Set, profiling panel (AID 1180); conditions: higher = more signal;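 further: RPMI8826 multiple myeloma cell line at 5000 cells per well; test concentration not given here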
[10] = biological target: E3 ubiquitin-protein ligase XIAP (Homo sapiens) (UniProt P98170); assay: small molecules binding XIAP protein – biophysical, small-molecule microarray, fluorescence 635 nm, primary screen (AID 1181); conditions: higher = more signal;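 further: score merges 667 nm emission and signal to noise over triplicate slides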
Chain of E3 ubiquitin-protein ligase XIAP (Homo sapiens) (P98170 whole entry, looked up): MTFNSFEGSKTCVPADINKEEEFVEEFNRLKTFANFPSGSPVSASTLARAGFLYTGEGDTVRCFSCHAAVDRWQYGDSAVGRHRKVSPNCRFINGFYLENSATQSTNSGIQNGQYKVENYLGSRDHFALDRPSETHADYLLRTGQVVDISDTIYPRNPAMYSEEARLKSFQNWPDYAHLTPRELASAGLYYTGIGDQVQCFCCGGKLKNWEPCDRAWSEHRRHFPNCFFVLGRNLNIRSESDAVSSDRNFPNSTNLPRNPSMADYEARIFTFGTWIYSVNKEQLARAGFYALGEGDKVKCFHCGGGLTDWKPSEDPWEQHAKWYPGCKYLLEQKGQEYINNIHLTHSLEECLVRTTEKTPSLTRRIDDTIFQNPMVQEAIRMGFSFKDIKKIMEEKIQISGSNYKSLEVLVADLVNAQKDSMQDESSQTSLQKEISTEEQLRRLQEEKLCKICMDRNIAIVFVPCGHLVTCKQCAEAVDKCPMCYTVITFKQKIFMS

Chain of Dihydroorotate dehydrogenase (quinone), mitochondrial (Plasmodium falciparum (isolate 3D7)) (Q08210 whole entry, looked up): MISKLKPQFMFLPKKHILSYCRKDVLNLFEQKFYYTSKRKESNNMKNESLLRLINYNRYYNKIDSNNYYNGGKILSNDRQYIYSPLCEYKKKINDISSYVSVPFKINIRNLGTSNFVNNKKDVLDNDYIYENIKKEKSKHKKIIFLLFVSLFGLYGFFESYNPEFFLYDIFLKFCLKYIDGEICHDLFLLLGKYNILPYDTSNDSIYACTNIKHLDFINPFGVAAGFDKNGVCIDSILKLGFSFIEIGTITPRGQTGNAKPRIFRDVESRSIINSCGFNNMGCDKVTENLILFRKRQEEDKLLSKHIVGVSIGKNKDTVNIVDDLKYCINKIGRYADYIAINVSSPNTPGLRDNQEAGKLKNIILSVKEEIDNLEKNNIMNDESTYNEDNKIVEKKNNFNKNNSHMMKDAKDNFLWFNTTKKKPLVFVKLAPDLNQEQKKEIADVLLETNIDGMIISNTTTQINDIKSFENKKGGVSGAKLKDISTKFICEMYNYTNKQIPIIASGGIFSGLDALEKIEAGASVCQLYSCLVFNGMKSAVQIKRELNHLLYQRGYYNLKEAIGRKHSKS

SMILES | z-score [1] | z-score [2] | z-score [3] | composite z-score [4] | z-score [5] | z-score [6] | z-score [7] | z-score [8] | z-score [9] | composite z-score [10]
O=C1OCCC/C=C\[C@H]2OC34C=CCN(c5ccc6ccccc6c5)C(=O)[C@H]3N(CCO)C(=O)[C@@H]4C12 (stereo not given in full) | -0.75 | 0.307 (inactive) | -0.997 (inactive) | 0.257 (inactive) | -0.634 (inactive) | 0.571 (inactive) | -0.937 (inactive) | -1.04 (inactive) | -0.15 | 0.275
O=C(O)[C@@H]1C[C@@H]2C(=O)N3CCC[C@H]3C(=O)N2[C@@H]1c1ccc(O)cc1 | -0.155 | -1.8 (inactive) | -0.695 (inactive) | -1.7 (inactive) | 1.03 (inactive) | -0.113 (inactive) | 0.437 (inactive) | -0.535 (inactive) | 0.16 | 0.0721
O=C1[C@H]2C=C(I)[C@H](C[C@@H]2OCCOCCO)[C@@]12CO2 | 0.0263 | -0.28 (inactive) | -0.448 (inactive) | 0.0832 (inactive) | 0.224 (inactive) | -0.145 (inactive) | -0.331 (inactive) | -0.175 (inactive) | -0.244 | -0.304
COC(=O)[C@@]1(Cc2ccc(F)cc2)[C@H]2c3cc(C(=O)N4CCCC4)n(Cc4ccc(C)c(F)c4F)c3C[C@H]2CN1C(=O)c1ccccc1 | -1.15 | 0.289 (inactive) | -1.42 (inactive) | -1.23 (inactive) | 1 (inactive) | 0.22 (inactive) | -0.107 (inactive) | -0.11 (inactive) | -0.588 | -0.0483
C=CC[C@H](OC(=O)Nc1ccc(SC)cc1)c1ccc(O)c2ccccc12 | -1.26 | -16.6 (active) | -6.71 (inactive) | -6.87 (inactive) | 1.44 (inactive) | -20.3 (active) | -0.146 (inactive) | -0.772 (inactive) | -5.02 | 0.104
[N-]=[N+]=Nc1ccccc1C[C@@]1(C(N)=O)N=C(c2ccc(OCCCO)cc2)O[C@@H]1c1ccccc1N=[N+]=[N-] | 0.212 | -3.3 (inactive) | -0.902 (inactive) | -0.652 (inactive) | 0.0405 (inactive) | -0.739 (inactive) | 0.891 (inactive) | -0.174 (inactive) | -0.76 | -0.112
COc1ccc([Si](C)(C)[C@H]2[C@H](CC(=O)N3Cc4ccccc4C[C@H]3CO)O[C@@]3(C(=O)N(Cc4ccc(N5CCOC5=O)cc4)c4ccccc43)[C@@H]2C)cc1 | -0.418 | -0.895 (inactive) | -3.41 (inactive) | -1.03 (inactive) | 0.732 (inactive) | 0.543 (inactive) | 0.166 (inactive) | -0.207 (inactive) | -2.27 | -0.105
C=CC[C@@H](OC(=O)Nc1ccc(SC)cc1)c1ccc(O)c(F)c1 | -0.227 | -15.5 (active) | -2.32 (inactive) | -1.9 (inactive) | 1.57 (inactive) | -6.97 (inactive) | 1.75 (inactive) | 1.38 (inactive) | -0.872 | -0.02
COCCOC(=O)N1C(=O)[C@@]2(c3cc(C#CCNC(N)=O)ccc31)[C@H](C(N)=O)[C@H]1C(=O)O[C@H](c3ccccc3)[C@H](c3ccccc3)N1[C@@H]2c1ccccc1OCCO | -0.281 | 0.407 (inactive) | -0.126 (inactive) | -0.235 (inactive) | 0.986 (inactive) | 1.59 (inactive) | -0.0653 (inactive) | -0.0752 (inactive) | -0.0771 | -0.135
CCCCC(CC)C(O)C1C=CC2C(=O)N(c3ccccc3)C(=O)C2N1Nc1ccc(C#N)cc1 (stereo not given) | -0.0318 | -0.847 (inactive) | -0.67 (inactive) | 0.215 (inactive) | 1.7 (inactive) | 0.913 (inactive) | 0.248 (inactive) | 0.0706 (inactive) | -0.661 | 0.212
CC1CC/C=C\[C@H]2OC34C=CCN(C(C)(C)C)C(=O)[C@H]3N(CCCCCO)C(=O)[C@@H]4C2C(=O)O1 (stereo not given in full) | -0.643 | 0.349 (inactive) | 0.285 (inactive) | 0.797 (inactive) | 0.121 (inactive) | -0.202 (inactive) | 0.338 (inactive) | 0.338 (inactive) | 0.0992 | -0.102
